From PubChem BioAssay
EWS-Fli block: EWS/Fli-driven NR0B1 reporter inhibitors, primary screen, A673 cells, NR0B1 luciferase, luminescence, MLPCN library; viability-normalised; inhibition, % at 12.6 µM; 350,000 compounds, 0.67% hits;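 active means mean inhibition of at least 50% after viability correction, with every replicate also passing that limit; inconclusive means mean reaches 50% but only one of two replicates passes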;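 further: firefly luciferase signal divided by Alamar Blue viability fluorescence both relative to DMSO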
LGR2 antag: inhibitors of bursicon-induced LGR2 CRE-luciferase signal, primary screen, cell-based, HEK293, CRE-luciferase reporter, bursicon stimulation; bursicon-stimulated, 4 h; inhibition, % at 9.99 µM; AID 720647, 2013; Drosophila bursicon receptor LGR2 (rickets); 380,000 compounds, 0.35% hits;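 active means drop in luminescence signal, shown as inhibition above about 50% in the replicate tests, limit read from the data, passing the limit was not always enough; inconclusive means probably only some replicates passing the limit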;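 further: agonist challenge used bursicon conditioned medium at about half maximal strength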
F508del corr: F508del CFTR correction, initial screen, CFBE line, single point | CFBE cells, YFP halide quenching; stimulated with forskolin plus potentiator P3; % fluorescence drop versus neutral controls | activity (quench increase), % at 7.58 µM | 350,000 compounds, 0.36% hits | AID 720511, 2013;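 active means mean added fluorescence quench of at least 8% versus neutral control, with both replicates also reaching 8%; inconclusive means only one of the mean or replicate conditions met; inactive means mean below 8% and not both replicates reaching 8%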;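 further: cells transiently co-express mutant CFTR-F508del with the halide-sensitive YFP; corrector assay measuring rescue of mutant channel to the surface after 24 h compound exposure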
GSIS activator: GLuc luminescence reporter in INS-1E cells, primary screen for activators of glucose-dependent secretion of insulin; INS-1E GLuc reporter insulin secretion, 2-3 h; activation, % at 16.6 µM; 370,000 compounds, 0.61% hits;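 active means lowest replicate activation of at least 40%, so every replicate reaches that level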
RAD52 inh: RAD52 DNA annealing inhibitors, primary screen, biochemical, FRET, single point, set 2 | DNA repair protein RAD52 homolog (Homo sapiens), P43351 | recombinant RAD52 DNA annealing, FRET fluorescence | inhibition, % at 18.7 µM | 360,000 compounds, 0.46% hits | AID 651710, 2012;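 active means every replicate showing at least 50% inhibition; inconclusive means mean inhibition at least 50% but not in every replicate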
Target sequence (P43351 whole entry, looked up): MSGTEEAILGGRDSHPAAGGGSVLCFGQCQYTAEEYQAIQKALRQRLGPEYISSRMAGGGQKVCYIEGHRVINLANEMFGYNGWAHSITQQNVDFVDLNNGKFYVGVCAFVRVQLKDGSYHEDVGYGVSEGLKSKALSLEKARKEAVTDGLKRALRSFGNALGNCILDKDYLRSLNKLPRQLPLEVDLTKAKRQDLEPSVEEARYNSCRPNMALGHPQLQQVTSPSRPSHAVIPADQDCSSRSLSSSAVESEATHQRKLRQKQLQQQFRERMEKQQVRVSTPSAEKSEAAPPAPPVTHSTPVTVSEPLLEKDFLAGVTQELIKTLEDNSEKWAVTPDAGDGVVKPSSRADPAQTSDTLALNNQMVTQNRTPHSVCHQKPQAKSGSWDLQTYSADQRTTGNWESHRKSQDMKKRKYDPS
RAD54 branch: inhibitors of human RAD54 branch migration, primary screen, biochemical, fluorescence, single point | DNA repair and recombination protein RAD54-like (Homo sapiens), Q92698 | 360,000 compounds, 0.14% hits | inhibition, % at 10.4 µM | RAD54 Holliday junction branch migration, FAM/BHQ fluorescence;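 active means mean normalized replicate activity at least 40 and at least half of replicates scoring 40 or more; inconclusive means only one of the two criteria met; inactive means mean below 40 and under half of replicates reaching 40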;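 further: inhibitors cause a drop in the FAM fluorescence signal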
DNA binding: DNA binding of candidate compounds, dose response, artefact control for RAD54 inhibitor project, biochemical, fluorescence polarization, cherry-pick; Acridine orange-DNA displacement, 20 min; 460 compounds, 8% hits; AC50, µM (titrated, usually from 35 µM); shares compounds with RAD54 branch;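 active means signal drop giving an AC50 within twice the top valid tested concentration of each sample, actives reach about 35 µM in these data; inactive means activity opposite to expected, plus the rest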;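 further: polarization loss reports compound binding to salmon sperm DNA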
Each line names hits and unclear results; the compound was inactive in the other large screens (follow-up assays come after a bar, where shown). Shown are actives, neighbours in structure and some others; about 1.8% of the full set was active somewhere.

OC[C@@H]1CN(Cc2ccc(-c3ccccc3)cc2)C[C@H](n2cnc3c(Nc4ccccc4)ncnc32)O1	none
CCOc1cc2[nH]c(=O)n(Cc3ccc(C(=O)NCCCN4CCC(C)CC4)cc3)c(=O)c2cc1OCC	RAD54 branch 60 | DNA binding inactive
Cc1ccc2nc(-c3ccc(SCC(=O)N4CCc5ccccc54)nc3)[nH]c2c1	none (no result: RAD54 branch)
Cc1cc2ccc3ccccc3c2cc1CN(C)C	RAD54 branch 52 | DNA binding inactive
C=CCN1C(=O)C(C)(C)Nc2ccccc21	RAD54 branch inconclusive (no result: EWS-Fli block, LGR2 antag, F508del corr, GSIS activator, RAD52 inh) | DNA binding inactive
C(=N\Nc1nc2ccccc2[nH]1)/c1ccc2ncccc2c1	none
Cc1nnc2c(N3CCN(CCO)CC3)nc3ccccc3n12	RAD54 branch inconclusive | DNA binding inactive
Cc1c(O)c(CN(C)C)cc2c1oc(=O)c1ccccc12	RAD54 branch inconclusive | DNA binding inactive
CCNCCNC(=O)c1c(O)c2cccc3c2n(c1=O)CCC3	RAD54 branch inconclusive (no result: EWS-Fli block, LGR2 antag, F508del corr, GSIS activator, RAD52 inh) | DNA binding inactive
CC1(C)CC(=O)CC(=O)/C1=N\Nc1c(Cl)cc(Cl)cc1Cl	none (no result: F508del corr, GSIS activator, RAD54 branch)
O=S(=O)(c1ccc(-c2nnc(SCc3ccccc3)o2)cc1)N1CCCC1	RAD54 branch inconclusive (no result: EWS-Fli block, LGR2 antag, F508del corr, GSIS activator, RAD52 inh) | DNA binding inactive
CCOC(=O)c1c(NC(C)=O)sc2c(OCC(O)CN(CC)CC)c(Br)ccc12 (stereo not drawn)	RAD54 branch 84 | DNA binding inactive
Cc1ccc(CSc2ccc(S(=O)(=O)N3CCOCC3)cn2)cc1	none
Cc1ccc(-c2csc3nc4c5ccccc5c(NCCCN(C)C)nn4c(=O)c23)cc1	LGR2 antag inconclusive, RAD52 inh 97, RAD54 branch 53 | DNA binding inactive
CN1CCN(c2nc(-c3cccnc3)nc3ccccc23)CC1	RAD54 branch 57 | DNA binding inactive
COc1ccc(CN(C)C[C@H]2OCCCC[C@@H](C)Oc3ccc(NS(=O)(=O)c4ccc(OC)cc4)cc3C(=O)N([C@H](C)CO)C[C@H]2C)cc1	none (no result: EWS-Fli block, RAD54 branch)
C[C@@H]1CN([C@H](C)CO)C(=O)c2cc(NC(=O)Nc3ccccc3)ccc2O[C@@H]1CN(C)C(=O)Nc1ccc2c(c1)OCO2	none (no result: RAD52 inh, RAD54 branch)
COc1cc2c(C#N)c(N3CCN(C)CC3)nc(N)c2c(N)n1	RAD54 branch 71 (no result: EWS-Fli block, LGR2 antag, F508del corr, GSIS activator, RAD52 inh) | DNA binding inactive
COc1ccc(S(=O)(=O)Nc2cccc3c2O[C@@H](CN(C)C(=O)NC2CCCCC2)[C@H](C)CN([C@H](C)CO)C3=O)cc1	none
Cc1ccc(C(=O)CSc2nnc(-c3ccc4[nH]c(C)c(C)c4c3)o2)cc1C	none (no result: EWS-Fli block, F508del corr, RAD52 inh)
FC(F)(F)c1cccc(-c2cc3nc(NCCOc4ccccc4)ccn3n2)c1	none
COc1cc(OC)c2nc(C)c3c(c2c1)N(c1ccc(O)cc1)CC3	RAD54 branch 51 (no result: EWS-Fli block, LGR2 antag, F508del corr, RAD52 inh) | DNA binding inactive
COCC(=O)Nc1c(C(=O)Nc2ccccc2OC)oc2ccccc12	none (no result: EWS-Fli block, F508del corr, RAD52 inh)
O=C(NN1CCOCC1)c1cc(-c2ccc(Cl)c(Cl)c2)nc2ccccc12	RAD54 branch inconclusive (no result: EWS-Fli block, F508del corr, RAD52 inh) | DNA binding inactive
COc1ccc2nc(-c3ccc(N)cc3)[nH]c2c1	RAD54 branch 77 (no result: EWS-Fli block, LGR2 antag, F508del corr, GSIS activator, RAD52 inh) | DNA binding inactive
O=c1cc(CSc2n[nH]c(=O)n2C2CC2)c2ccc(O)cc2o1	RAD54 branch inconclusive | DNA binding inactive
CN1CCN(c2nc(-c3ccccn3)nc3ccccc23)CC1	RAD54 branch inconclusive (no result: EWS-Fli block, LGR2 antag, F508del corr, GSIS activator, RAD52 inh) | DNA binding inactive
COc1ccccc1NC(=O)Cn1nnc2sc3c(c2c1=O)CC(C)(C)OC3	RAD54 branch inconclusive (no result: GSIS activator) | DNA binding inactive
O=C(O)C(CC1CCCCC1)N1CCS(=O)(=O)CC1 (stereo not drawn)	none (no result: RAD54 branch)
O=C(NCc1cccc(F)c1)[C@@H]1[C@@H](CO)[C@@H]2Cn3c(ccc(-c4cccnc4)c3=O)[C@H]1N2CC1CC1	none (no result: F508del corr)
CN(CC1COCCO1)c1nc2nonc2nc1N1CCSCC1 (stereo not drawn)	none (no result: GSIS activator, RAD54 branch)
Cc1ccc2c(c1)c1nc3ccccc3nc1n2CCN1CCOCC1	RAD54 branch 63 (no result: EWS-Fli block, LGR2 antag, F508del corr, GSIS activator, RAD52 inh) | DNA binding inactive
CCC(=O)N(C)C[C@H]1Oc2cc(C#Cc3ccccc3)ccc2S(=O)(=O)N([C@H](C)CO)C[C@H]1C	none
CCN1CCN(Cc2ccc(NC(=O)c3ccc(C)c(NC(=O)c4cncc(-c5cccs5)c4)c3)cc2C(F)(F)F)CC1	none (no result: EWS-Fli block, LGR2 antag, F508del corr, GSIS activator, RAD52 inh)
